The source of these data is ChEMBL document CHEMBL4513216, “Probing the Open Global Health Chemical Diversity Library for Multistage-Active Starting Points for Next-Generation Antimalarials” (ACS Infect Dis, 2020).

Structures are written as SMILES. Out of some 69,000 compounds screened, about 8,600 (12%) showed an effect of 50% or more. This excerpt belongs to a sample that is enriched for strong results.

The subject of this assay is Plasmodium berghei. The assay can be described thus: Screen against P. berghei liver stage (PbLuc), transformed with Luciferase, at 10uM. In kind it is functional, HepG2. The following applies: tested at 10 uM.
On to `COc1ccc(CNC(Cc2ccsc2)c2ccc(C)cn2)c(OC)c1` (stereo not drawn), for which the INHIBITION was 68.4%.
On to `Cc1noc(C)c1C(=O)N1CCCN(Cc2cscn2)CC1`, for which the INHIBITION was 9.64%.
On to `CCN(CC)C(=O)c1c(Br)cnn1CC`, for which the INHIBITION was 29.3%.
The same measure for `COc1cccc(OCC2CCCN(Cc3ncc[nH]3)C2)c1` (stereo not drawn): 22.6%; for `CC1CN(CC(=O)NC2CCCC2)CCN1c1ccc2nncn2n1` (stereo not drawn): 50.4%; for `Cc1c(C(=O)N2CCN(C)CC2)n(C)c2ccc(Cl)cc12`: 20.9%.
Then `Cn1ccnc1CN1CCC(CNS(=O)(=O)c2cccnc2)C1` (stereo not drawn), with 58.3%; and `c1cc(CN2CCOCC3(C2)CN(Cc2nccs2)CCO3)ccn1` (stereo not drawn), with 34.4%; and `c1cnc(NCc2nnn3c2CN(Cc2cccs2)CCC3)nc1`, with 24.9%.
Then `O=C1O[C@@H]2CN(Cc3ccccn3)C[C@@H]2N1CCCc1ccc(F)cc1`, with 15.1%; and `O=C(c1c[nH]cn1)N1CCC(F)(F)C2(CCN(c3cccc(F)c3)C2)C1` (stereo not drawn), with 21.7%.
As to `O=C(CN1CCC(c2ccnn2CCO)CC1)NCc1ccco1`, the INHIBITION is recorded as 58.5%.
The same measure for `CCN(CC1CCOC1)C(=O)Nc1ccc(OCC(F)(F)F)nc1` (stereo not drawn): -1.885%.
The same measure for `COc1cc(N2CC3(CCN(c4ncccn4)C3)C2)ncn1`: 12.1%; for `Cc1ccc(C(=O)NC2CCN(Cc3nc(CC(C)C)no3)CC2)s1`: 18.6%.
The same measure for `Cc1ccc(CN2CCC(NC(=O)c3scnc3C)CC2)cc1`: 40.9%.
Regarding `CC(=O)NCC(=O)N1CCN(Cc2ccncc2)c2ncccc2C1`, the INHIBITION is listed as 76.5%.
The same measure for `Cc1noc(C)c1CC(=O)NCC1(O)CCCN(c2ccccn2)C1` (stereo not drawn): 14.6%; for `O=C1NCC[C@]12CN(CC1CCOCC1)C[C@H]2c1ccccc1`: 29.5%.
Then `CC(c1ccccn1)N(C)Cc1ccc(-n2ccnc2)cc1` (stereo not drawn), with 37.6%; and `Cc1cc(C(=O)N2CCCC2c2nc(C)cc(O)n2)on1` (stereo not drawn), with 44.8%.
The same measure for `c1cncc(COCC2CC[C@H]3[C@H](CCN3CC3CCOCC3)O2)c1` (stereo partly drawn): 78.8%.
Regarding `CCc1[nH]ncc1C(=O)N1CCCC(n2ccnc2C)C1` (stereo not drawn), the INHIBITION is 7.12%.
The same measure for `OCC1CCN(C[C@@H]2CN(C3Cc4ccccc4C3)C[C@@H]2CO)CC1`: 48.5%; for `CCn1ccnc1CN1CCCN(C(=O)c2scnc2C)CC1`: 13.64%.
The same measure for `CCn1nc2c(cc1=O)CN(c1ncnc3ccsc13)CC2`: 93.6%.
The same measure for `O=C(c1cc(C2CC2)on1)N1CCC(Oc2ncccc2Br)CC1`: 44.2%; for `CN(C)CC(=O)N1CCc2onc(Cn3cccn3)c2C1`: 33.4%.
As to `CCc1nc(C2CCCN2Cc2noc(Cc3ccccc3)n2)no1` (stereo not drawn), the INHIBITION is given as 72.8%.
The same measure for `CCN(Cc1ccccc1)Cc1nc2c(cnn2C)c(=O)[nH]1`: -51.5%; for `Cc1ccc(CN(C)C(=O)CCn2c(=O)n(C)c3ccccc32)o1`: 49.7%; for `CC(=O)NC1CCCN(C(=O)NCCOc2ccc3c(c2)OCO3)C1` (stereo not drawn): 15.6%.
Regarding `O=C(c1cc2c(Cl)cccc2[nH]1)N1CCN(CCc2ccccn2)CC1`, the INHIBITION turned out to be 56.3%.
Take `Cc1c(C)n(Cc2ccncc2)c2nc3c(c(N)c12)CCCC3`: the INHIBITION is recorded as 44.1%.
The same measure for `Cc1nccnc1N1Cc2cnn(Cc3ccc(F)cc3)c2C1`: 39.1%.
On to `CC(C)Cn1cnc2ccc(NC(=O)CCCn3cccn3)cc2c1=O`, for which the INHIBITION is 13.2%.
The same measure for `Cc1c[nH]nc1C1CCCCN1C(=O)CC1(O)CCCCC1` (stereo not drawn): 24.8%; for `c1cc2c(cc1C1(CNC3=NCCN3)CCCC1)OCCO2`: 27.6%.
For the compound `CNC(=O)[C@@H]1C[C@H](n2cc(-c3ccc(Cl)cc3)nn2)CN1`, the INHIBITION was 30.3%.
The same measure for `CCc1cc(CNC(=O)NCC(c2ccco2)N2CCCC2)[nH]n1` (stereo not drawn): 36.6%; for `COc1ccc(OC)c(C2SCC(=O)Nc3n[nH]cc32)c1` (stereo not drawn): 70.6%; for `COCCCNC(=O)CN(C)C(C)c1nc(C)no1` (stereo not drawn): 14.6%.
The same measure for `CCN(Cc1cc(Cl)ccc1OC)Cc1nccn1C`: 15.3%; for `Cc1noc(C)c1CN1CCN(Cc2cccnc2)c2ncccc2C1`: 22.9%; for `O=C(CCc1ccsc1)NC1CCN(c2cccc(F)c2)CC1`: 59.3%.
Then `O=C1CCOC[C@]2(CN(Cc3ccccc3)C[C@H]2c2cccc(F)c2)N1`, with -38.8%; and `Cc1cc(C)c2c(c1)C1(CC(=O)Nc3c1cnn3C(C)C)C(=O)N2` (stereo not drawn), with -20.5%; and `c1cnnc(N2CCCC2CNCc2cscn2)c1` (stereo not drawn), with -56.1835%.
For the compound `CNc1cc(C)nc(C2COCCN2CCc2ccccc2)n1` (stereo not drawn), the INHIBITION turned out to be -2.9%.
The same measure for `COc1cc(CNCc2ccc(NC(=O)NC(C)C)cc2)cc(OC)c1`: 60%; for `Cc1cccc(-c2ccc(C(=O)NCC3CCCOC3)c(=O)[nH]2)c1` (stereo not drawn): -24.2%; for `CN1CC(Oc2ccc(Cl)cc2)=NC(SCC(=O)c2ccccc2)=N1`: 12.9%.
Then `Cc1c(C)n(Cc2ccccn2)c2nc3c(c(N)c12)CCCC3`, with 58.4%; and `O=C(O)c1nnn(-c2ccc(F)c(F)c2)c1-c1ccncc1`, with -6.32%.
The same measure for `CC(C)C(CNC(=O)NCc1cc[nH]n1)N1CCOCC1` (stereo not drawn): -1.6%.
Turning to `CCc1cnc(C)nc1N1CCN(C(N)=O)CC1`, the INHIBITION was 46.1%.
Turning to `COCc1nc(C(=O)N2CCCC2c2cccc(C)c2)cs1` (stereo not drawn), the INHIBITION stood at -23.8%.
Then `Nc1nc(C2CCN(C(=O)c3cnccn3)CC2)cs1`, with 38.2%.
The same measure for `Cc1nc(C)n(CC2CCCN(Cc3nc(C4CC4)no3)C2)n1` (stereo not drawn): 60.6%; for `CCCC(=O)NCc1cc(Br)c(OC)c(OC)c1`: -26.1%.
The same measure for `CC(C)OCCS(=O)(=O)N1CCN(Cc2cccn2C)CC1`: 4.1%.
In the case of `O=C1NCCCC12CCN(Cc1ccc(SC3CCCCC3)o1)C2` (stereo not drawn), the INHIBITION was 72.3%.
The same measure for `CCCN1CCC(Cc2noc(-c3[nH]cnc3C)n2)CC1`: -1.85%.
Then `O=C(O)c1cc2c(nc1-c1ccsc1)CCN(C(=O)C1CC1)CC2`, with 40.8%; and `O=C(Nc1ccc(CCN2CCOCC2)cc1)C1CC1`, with 6.35%.
Then `COC(=O)c1cccc(CNC(=O)CC(F)(F)F)c1`, with 51.4%; and `CCc1cc(NC(=O)c2cccc(OCC(F)(F)F)n2)[nH]n1`, with -20.8%.
Consider `CN(Cc1ccccc1)CC(C)(C)NC(=O)c1ccon1`, for which the INHIBITION was 38.7%.
Then `COCC1Cn2nnc(-c3cnn(C)c3)c2CN1Cc1cccs1` (stereo not drawn), with 2.58%.
The same measure for `CC(C)c1nc(CN2CCOC(Cn3cncn3)C2)no1` (stereo not drawn): -15.5%; for `CCCSCC(=O)N1CCCC(c2nccn2Cc2ccncc2)C1` (stereo not drawn): 25%; for `Cc1ccc(OCc2nc(CNCC3CN(C)CCO3)cs2)cc1` (stereo not drawn): -45.6%.
Then `Cc1nccn1C1CCCN(C(=O)c2ccc3c(c2)CCC3)C1` (stereo not drawn), with -0.96%; and `CS(=O)(=O)N1CCC2(CCN(C(=O)c3cccs3)CC2)CC1`, with 32.1%.
For the compound `COCCCNC(=O)c1ccccc1S(C)(=O)=O`, the INHIBITION stood at 18.4%.
The same measure for `CSCCNC(=O)C1CCC(=O)N(C2CCCC2)C1` (stereo not drawn): 17.9%; for `COCC(=O)N1CCC2(CC1)CN(CC1CC1)c1ccc(F)cc12`: 77.4%.
The same measure for `Cc1ccc(O)c(C(=O)N2CCOCC2c2c(C)n[nH]c2C)c1` (stereo not drawn): 1.563%; for `COCCCNC(=O)Nc1ccc(-n2cncn2)c(C(F)(F)F)c1`: -37.55%; for `Cc1cc(CN(C)C(=O)NCc2ccco2)no1`: 14.1%.
For the compound `O=C(NCC1Cn2nnc(-c3ccoc3)c2CO1)c1ccc[nH]1` (stereo not drawn), the INHIBITION was determined as 27.4%.
Then `CN1CCn2c(-c3cnn(C)c3)cnc2C12CCN(CC1CC1)CC2`, with 0.804%.
For the compound `Cc1cnn(CCNCC(=O)NCCOc2ccc(F)cc2)c1`, the INHIBITION turned out to be 45.7%.
The same measure for `CC(C(=O)Nc1cccc(N2CCCCC2)c1)n1cncn1` (stereo not drawn): 70.7%; for `CCn1ncc(CN2C[C@@H]3CCCN3C[C@H]2CCSC)c1C`: 2.71%; for `Cc1ccc2cc(C(=O)N3CCN(S(C)(=O)=O)CC3)[nH]c2c1`: -11.4%.
The same measure for `CSCC(=O)N1CCOC(c2nc(C)n[nH]2)C1` (stereo not drawn): 36.8%; for `CC(=O)N1CCC(C(=O)NCc2cc[nH]n2)(c2ccccc2)CC1`: -11.9%; for `O=C(c1cc(C2CC2)nc2onc(-c3ccccc3)c12)N1CCOCC1`: 51.7%.
Then `Cc1ccc(S(=O)(=O)n2ccn(C(=O)COc3ccccc3)c2=O)cc1`, with 44.1%; and `Cc1c(C(=O)N[C@H]2CN(CCS(C)(=O)=O)C[C@@H]2C2CC2)cnn1C`, with 29%; and `O=C1CCCN1Cc1nnc(SCc2ccc3c(c2)CCC3)o1`, with 13.2%.
Consider `N#Cc1ccc(NCCCOCC2CCCO2)c(F)c1` (stereo not drawn), for which the INHIBITION is given as 6.02%.
The same measure for `O=C(NCc1cccnc1-n1cncn1)c1cc(Cl)ccn1`: 38.5%; for `Cc1nc(NC(=O)c2ccc(-n3ncc(C#N)c3N)cc2)sc1C`: 50.3%.
The same measure for `O=C(c1cccnc1)N1CCn2nnc(COc3ccccn3)c2C1`: 41.6%; for `COc1ncc(C2(O)CCN(Cc3c(F)cccc3F)CC2)c(OC)n1`: 53%.
In the case of `O=C(NC1CCCC1)N1C[C@H]2CN(c3ccncc3)C[C@@]2(C(=O)O)C1`, the INHIBITION was 28.7%.
The same measure for `NC(=O)COc1ccc(CN2CCC3(CC2)[C@H](O)C[C@@H]3O)cc1Cl`: 28.7%.
The same measure for `CC1(C)CNC(=O)CN(C(=O)CCc2ccccc2)C1`: 40.4%; for `NCC1Cc2cc(-c3cncc(C(=O)N4CCCCC4)n3)cc(F)c2O1` (stereo not drawn): 18.3%; for `CCOc1c(C(N)=O)cn(C)c1-c1nc2cc(NC(C)=O)ccc2n1C`: 44.3%.
In the case of `CCc1cc(CN(Cc2cccnc2)C2CN3CCC2CC3)on1` (stereo not drawn), the INHIBITION worked out at 28.5%.
